Reference: PubChem BioAssay AID1850 (Southern Research Specialized Biocontainment Screening …, 2009)
Values joined by “and” are separate entries in the source; they are usually repeats but may differ in a detail not shown here. Identical values can stand only once. Among all 310,000 compounds or so, about 1,000 (0.32%) were called active. Not all results are given here. Results with a measured potency or affinity are listed apart. Values without a mark were called inactive. How the calls were made is not given here.

Assay: PhoP regulon inhibitors, Salmonella typhi PhoP promoter GFP reporter, confirmatory (AID 1850);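 further: 0% = induced wells with vehicle and 100% = uninduced wells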
Conditions: fluorescence, 4 h, at 50 µM, hits give high values

Compound	inhibition
N/C(CC(=O)Nc1ccc(F)c(Cl)c1)=N\OC(=O)c1cccs1	-6.75%
CC(=O)Cc1nsc(Nc2ccc(C)cc2)n1	0.05%
COC(=O)c1cc(-c2cccc([N+](=O)[O-])c2)c2c(=O)n(C)c(=O)n(C)c2n1	0.74%
CC1CCC(C(C)C)C(OC(=O)Cn2c(-c3ccc(Br)cc3)[n+](C)c3ccccc32)C1 (stereo unspecified)	-12.1%
CC1CCC(C(C)C)C(OC(=O)Cn2c(-c3ccccc3)[n+](C)c3ccccc32)C1 (stereo unspecified)	7.04% and -8.34%
CC1CCC(C(C)C)C(OC(=O)Cn2c(-c3ccc(F)cc3)[n+](C)c3ccccc32)C1 (stereo unspecified)	9.13%
CC1CCC(C(C)C)C(OC(=O)COC(=O)c2ccc(N)cc2)C1 (stereo unspecified)	-3.86%
CC1CCC(C(C)C)C(OC(=O)COC(=O)c2ccccc2N)C1 (stereo unspecified)	-3.26%
CC1CCC(C(C)C)C(OC(=O)CSc2nccc(=O)[nH]2)C1 (stereo unspecified)	-9.72%
CCOC(=O)c1cnc2ccc(OC)cc2c1NCCN1CCOCC1	-3.63%
COc1ccc(OC)c(NC(=O)c2nnn(CC(=O)Nc3ccc4c(c3)OCO4)c2N)c1	-17.1%
CN(C(=O)C1CCN(S(=O)(=O)c2cccs2)CC1)C1CCCCC1	-11.4%
Cc1cc(=O)oc2cc(OCCCC[n+]3ccccc3)ccc12	-6.05%
CC(=O)Nc1ccc(OCCC[n+]2cccc(C(=O)[O-])c2)cc1	5.76%
Cc1ccc[n+](Cc2ccc([N+](=O)[O-])cc2)c1	-2.48%
CCC(C)(C)c1ccc(OCCCC[n+]2ccc(C)cc2)c(C(C)(C)CC)c1	6.7%
CC(=O)Nc1ccc(OCCC[n+]2ccccc2)cc1	-5.56%
CCC(C)(C)c1ccc(OCCCC[n+]2cccc(C)c2C)c(C(C)(C)CC)c1	9.55%
CCCCOc1ccc(CCN)cc1Cl	-8.19%
CCCCCc1ccc(OCCCC[n+]2ccc(C)cc2)c(CCCCC)c1	-3.58%
COc1ccc(N(C(C)C(=O)N/N=C/c2ccc(OCC(C)C)cc2)S(C)(=O)=O)cc1 (stereo unspecified)	-7.5%

Compound	inhibition
O=c1[nH]c(=O)n(C2CCCCCC2)c(O)c1C=NCc1cccnc1	0.08%
Cn1nc(CC(=O)Nc2ncc(Br)s2)c2ccccc2c1=O	-7.27%
COc1ccc(S(=O)(=O)N2CCCC(C(=O)NC3CC3)C2)cc1Cl (stereo unspecified)	4.9%
CC1CCCN(C2=NC(=O)/C(=C/c3cn(-c4ccccc4)nc3-c3cccc(S(=O)(=O)N(C)C)c3)S2)C1 (stereo unspecified)	-7.62%
Cc1cc(Br)c(NC(=O)COC(=O)CSc2nnc(-c3ccc(Cl)cc3)o2)c(Br)c1	6%
Cc1ccc(S(=O)(=O)NCCC(=O)Nc2ccc(Cl)c(Cl)c2)cc1	-0.17%
COCc1cc(=O)n2[nH]c(N)nc2n1	6.29%
CCOC(=O)[C@@H]1[C@H]2COc3cc(OC)ccc3[C@@H]2N2C(=O)N(c3ccc(C)cc3)C(=O)[C@]12C	-2.59%
CC[n+]1c(/C=C/N(C)c2ccccc2)sc2ccc(Cl)cc21	-2.8%
CCn1c(/C=C/N(C)c2ccccc2)[n+](CC)c2ccc(Cl)cc21	20.2%
Cc1ccc(SCC(=O)NCCSC(C)(C)C)cc1	-5.44%
CC(=O)Nc1ccc(S(=O)(=O)NCCCc2ccccc2)cc1	-4.81%
Cc1ccc2nc(N(CCCN(C)C)C(=O)c3ccc(Br)s3)sc2c1	4.27%
Cc1ccc2sc(N(CCCN(C)C)C(=O)c3nc4ccccc4s3)nc2c1C	11.1%
CC(NCc1ccccc1Cl)C(O)c1ccccc1 (stereo unspecified)	3.04%
CSc1ccc(CNC(C)C(O)c2ccccc2)cc1 (stereo unspecified)	20.7%
CC(NCc1ccc(Cl)cc1)C(O)c1ccccc1 (stereo unspecified)	32.7%
CC(NCc1ccc(Cl)cc1Cl)C(O)c1ccccc1 (stereo unspecified)	-10%
CCOc1ccc(-c2nc(CSCC(=O)NC3CC3)c(C)o2)cc1	5.51%
O=C(Nc1cc(Cl)ccc1-n1cncn1)c1ccc(F)c(S(=O)(=O)N2CCOCC2)c1	6.99%
CC(C)c1ccc(NC(=S)N2CCN(Cc3ccccc3)CC2)cc1	14.4%

Compound	inhibition
COc1ccc(CNc2nc3ccccc3n2CCN2CCOCC2)cc1	14.4%
COc1ccc(CC(=O)N2CCC(Nc3nc4ccccc4n3Cc3ccc(F)cc3)CC2)cc1	8.15%
CC(C)=C(NC(=O)c1ccccc1Br)C(=O)NCCc1nc2ccccc2[nH]1	3.02%
Cc1ccccc1Nc1nc(Nc2ccccc2C)nc(SC2=NCCS2)n1	5.86%
CCCCNC(=S)NCC(c1ccccc1)c1c[nH]c2ccccc12 (stereo unspecified)	0.6%
OC(CNCC(c1ccc(Cl)cc1Cl)c1c[nH]c2ccccc12)c1ccccc1 (stereo unspecified)	-5.36%
O=C(O)CCN1C(=O)c2ccc(NC(=O)C(c3ccccc3)c3ccccc3)cc2C1=O	3.59%
Cn1c(=O)c2c(ncn2CC(=O)Nc2nc(-c3ccccc3Cl)cs2)n(C)c1=O	21.1%
CCc1ccc2nc3nc(C)cc(C)c3c(N)c2c1	-15%
Cc1cc(C)c2c(N)c3cccc(C)c3nc2n1	-7.17%
CC(=O)c1ccc(NC(=O)CSc2nc(N)c3cc4c(nc3n2)CCCC4)cc1	-7.23%
Cc1cc(C)c(OCC(=O)OCC(=O)NCCC2=CCCCC2)c(C)c1	1.39%
CC12CN3CCN(C1)CC(C)(C3)C2=NN	6.55%
NC(=S)N/N=C/c1c(O)ccc2ccccc12	-1.9%
Cc1ccccc1/C=N/Nc1nc2ccccc2c(=O)n1O	-20.3%
O=C(N/N=C\c1c(O)ccc2ccccc12)c1ccc(O)cc1	-4.79%
Oc1ccc2ccccc2c1/C=N/Nc1ccccc1	-3.44%
O=c1c2ccccc2nc(N/N=C/c2ccc(O)cc2)n1O	10.2%
Cc1ccc(C(=O)N/N=C/c2c(O)ccc3ccccc23)cn1	-2.29%
